# From PubChem BioAssay (NCATS)
# Records with an inconclusive call do not appear. Entries that show only a call come without a potency. Unmarked numbers belong to inactive results. Activity calls are given as the source filed them. Calls come from the whole dose curve; as a rule, active = well fitted cell-killing curve with a large enough effect; inconclusive = small, poorly fitted or top-dose-only effect, or effect the other way; inactive = flat fitted curve, though single readings scatter. *1 amine or outer side, *2 acyl side, *3 side chain or, on linkers, in order; H or OH if unused. Where a SMILES comes first, the peptide text is derived from it. [ ]: non-standard residue; d: D form. The star is where a group is joined. ξ: configuration not given here. X9 = CCC(C)(N*)C(=O)C1CC[C@@H](C(=O)N[C@@H](Cc2ccccc2)C(=O)NCC(=O)O)N1; X8 = O=C([C@@H]1CC(O)CN1[*:1])[*:2]; aIle = CC[C@@H](C)[C@H](N)C(=O)O; Thr(3ξ) = CC(O)[C@H](N)C(=O)O; ξIva = CCC(C)(N)C(=O)O; Aib = CC(C)(N)C(=O)O
# Test system: Tov112D
# Assay: Primary qHTS to identify gynecologic anti-cancer compounds using libraries of approved drugs and bioactive compounds (AID 1345084); note: nearly all actives have a fitted effect of over 55% in size
# Settings: Gynecologic cancer cell panel viability, ATPlite luminescence, 48 h; series mostly up to 57.5 µM
# Summary of the method: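 Five-concentration response, 48 h; readout is ATP-driven luciferase luminescence.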
Compound,Potency,"activity change, negative = cytotoxicity"
C=C1[C@H]2CCC3[C@]4(C)CCC[C@@](C)(C(=O)O)C4CC[C@]3(C2)[C@H]1OC(C)=O (some centres not stated),inactive,–
CC[C@@H](C)[C@H](NC(=O)C(C)(C)NC(=O)[C@H](CCC(N)=O)NC(=O)C(C)(CC)NC(=O)[C@H](Cc1c[nH]c2ccccc12)NC(C)=O)C(=O)N[C@H](C(=O)NC(C)(C)C(=O)N[C@@H](CC(C)C)C(=O)NC(C)(C)C(=O)N1CCC[C@H]1C(=O)N[C@@H](CCC(N)=O)C(=O)NC(C)(C)C(=O)N1CC(O)C[C@H]1C(=O)NC(C)(CC)C(=O)C1CC[C@@H](C(=O)N[C@@H](Cc2ccccc2)C(=O)NCC(=O)O)N1)C(C)O (some centres not stated) (Ac-W[ξIva]Q[Aib][aIle][Thr(3ξ)][Aib]L[Aib]PQ[Aib][X8]-X9),–,-24.7% [at 6.55 µM]
OC[C@H]1O[C@@H](OCCc2ccccc2)[C@H](O[C@@H]2OC[C@@H](O)[C@H](O)[C@H]2O)[C@@H](O)[C@@H]1O,inactive,–
CC1=CC23[C@H](C=C(C(=O)O)[C@@H]2COC(=O)[C@]3(O)CO)[C@@H]1C (some centres not stated),inactive,–
CC(C)(C)NS(=O)(=O)c1ccc(-c2ccc3[nH]nc(N)c3c2)cc1,inactive,–
C[C@@H]1C[C@@H](O)[C@@]23CO[C@]2(CO)CCC[C@@H]3[C@@]12C[C@@H](c1ccoc1)OC2=O,inactive,–
COc1cccc(CN(C(=O)CC(C)(C)C)C2CC(C(=O)N3CCNCC3)N(Cc3ccc4c(c3)OCO4)C2)c1 (configuration not stated),inactive,–
C=C1CC23CC1CCC2C12OC(=O)C(C)(C(O)CC1O)C2C3C(=O)O (configuration not stated),inactive,–
COc1ccc(C2C(C(=O)O)C(C(=O)O)C2c2ccc(OC)cc2O[C@@H]2O[C@H](CO)[C@@H](O)[C@H](O)[C@H]2O)c(O[C@@H]2O[C@H](CO)[C@@H](O)[C@H](O)[C@H]2O)c1 (some centres not stated),inactive,–
CC1OC(OC2C(OC3C(O[C@H]4CC[C@@]5(C)C(CC[C@]6(C)C5C(=O)CC5=C7CC(C)(C)CC(O)[C@]7(C)CC[C@]56C)C4(C)C)OC(C(=O)O)C(O)C3O)OCC(O)C2O)C(O)C(O)C1O (some centres not stated),–,3.63% [at 11.6 µM]
CN1CCN(c2nc(-c3ccc(C(=O)NC4(C(=O)NCC#N)CCCCC4)cc3)cs2)CC1,inactive,–
C[C@H]1/C=C/C=C/C=C/C=C/C=C/[C@@H](O)[C@H](C(=O)O)[C@H](O)C[C@H](O)CCC[C@H](O)C[C@H](O)C[C@H](O)[C@@H](C)C(=O)O[C@@H]1C,inactive,–
COc1cc(Nc2nc3c(s2)CCCC3c2ccccc2)ccc1-n1cnc(C)c1 (configuration not stated),–,0.142% [at 11.6 µM]
CCCO[C@@H]1O[C@H](CO)[C@@H](O)[C@H](O)[C@H]1O[C@@H]1OC[C@@H](O)[C@H](O)[C@H]1O,inactive,–
O=C(C[C@@H]1C(C(=O)O)=CO[C@@H](O[C@@H]2O[C@H](CO)[C@@H](O)[C@H](O)[C@H]2O)/C1=C\CO)OCCc1ccc(O)cc1,inactive,–
CC(C)(CC(=O)N1CCCC1)NCC(=O)N1C[C@@H](F)C[C@H]1C#N,inactive,–
CC1(C)CC[C@]2(C(=O)O)[C@H](O)C[C@]3(C)C(=CCC4[C@@]5(C)CC[C@H](O[C@@H]6OC[C@@H](O)[C@H](O)[C@H]6O)[C@@](C)(C(=O)O)C5CC[C@]43C)[C@@H]2C1 (some centres not stated),inactive,–
CN1CCc2cc(Cl)c(O)cc2[C@@H](c2cccc3c2OCC3)C1,inactive,–
CCc1nnc(NS(=O)(=O)c2ccc(NC(=S)NC(=O)/C=C/c3ccc(F)cc3)cc2)s1,inactive,–
COc1c2cc(c(O)c1OC)CCCCC(O)CCc1ccc(O)c-2c1 (configuration not stated),inactive,–
C/C(=C\C1CCC(C)C2CCC3(C)OC123)C(=O)O (configuration not stated),inactive,–
CCCC/C=C\CCCCCc1cc(=O)c2ccccc2n1C,inactive,–
CC1OC(O[C@@H]2[C@@H](O)[C@H](OC(=O)[C@]34CCC(C)(C)C[C@H]3C3=CCC5[C@@]6(C)CC[C@H](O[C@@H]7O[C@H](C(=O)O)[C@@H](O)[C@H](O[C@@H]8OC[C@@H](O)[C@H](O)[C@H]8O)[C@H]7O[C@@H]7O[C@H](CO)[C@H](O)[C@H](O)[C@H]7O)[C@@](C)(C=O)C6CC[C@@]5(C)[C@]3(C)C[C@H]4O)O[C@H](C)[C@@H]2OC2OC(C)C(OC3OCC(O)C(O)C3O)C(O)C2O)C(O)C(O)C1O (some centres not stated),–,10.7% [at 6.55 µM]
COc1ccnc(CCc2nc3ncccc3[nH]2)c1,inactive,–
CCC(C)C(=O)O[C@H]1C[C@](C)(O)[C@]23OC(C)(C)[C@H](C[C@H](OC(=O)c4ccccc4)[C@]2(COC(C)=O)[C@H]1OC(=O)C(C)CC)[C@H]3OC(C)=O (some centres not stated),inactive,–
C[C@@H]1O[C@@H](O[C@H]2[C@@H]3C=CO[C@@H](O[C@@H]4O[C@H](CO)[C@@H](O)[C@H](O)[C@H]4O)[C@@H]3[C@@]3(CO)O[C@@H]23)[C@H](OC(=O)/C=C/c2ccc(O)cc2)[C@H](O)[C@H]1O,inactive,–
CC(=O)c1ccc(O[C@@H]2O[C@H](CO[C@@H]3OC[C@@H](O)[C@H](O)[C@H]3O)[C@@H](O)[C@H](O)[C@H]2O)cc1,inactive,–
